# Results as given in PubChem BioAssay AID1117361 (Southern Research Institute, 2015).
# Hit rate of the full screen: of about 3,600 compounds, about 900 (25%) were called active. No rule for the calls is given here. A selection follows. Entries with a potency or affinity are not part of this list.
# Molecular target: Protein Tat (Human immunodeficiency virus type 1 group M subtype B (isolate HXB2)) (UniProt P04608)
# Test: inhibitors of Tat binding to TAR RNA, dose response, counter-screen for Vif-APOBEC3G degradation inhibitor project, biochemical, fluorescence polarization, FAM-labeled TAR RNA (AID 1117361)
# Conditions: outcome: dose series up to 100 µM unless noted; series mostly up to 100 µM
row,SMILES,outcome
1,Oc1ccc(/C=C/c2cnccn2)cc1,inactive
2,Cc1ccc(C)c(S(=O)(=O)Nc2ccc3scnc3c2)c1,inactive
3,O=C(Nc1nncs1)c1c(F)c(F)c(F)c(F)c1F,inactive
4,O=C(CN(C1CCCCC1)S(=O)(=O)c1ccccc1)N1CCCC1,inactive
5,Cc1nc2ccccn2c1/C(O)=C1\C(=O)C(=O)N(CCCn2ccnc2)C1c1ccncc1 (stereo not given),inactive
6,CCN(CC)CCCN1CC(O)=C(c2nc3ccccc3s2)C1=N,inactive
7,Cc1cc(Nc2ccc(C)c(C)c2)n2nc(C)nc2n1,inactive
8,Cc1cc(C(=O)N2CCOCC2)n(-c2ccccc2)n1,inactive
9,O=S(=O)(Nc1ccc(N2CCOCC2)cc1)c1ccccc1,inactive
10,Cc1nn(-c2c(Cl)cc(Cl)cc2Cl)c(=O)c2ccccc12,inactive
11,CC(Sc1nnnn1-c1ccccc1)C(=O)Nc1ccc(Cl)cn1 (stereo not given),inactive
12,O=C(CN1C(=O)C2CC=CCC2C1=O)OCCN1C(=O)c2ccccc2C1=O (stereo not given),inactive [at 50 µM]
13,Cc1ccc(CCNC(=O)C2CCC(=O)N2C2CCCC2)cc1 (stereo not given),inactive
14,Cc1c(NS(=O)(=O)c2cccc(C(=O)NCc3ccncc3)c2)c(=O)n(-c2ccccc2)n1C,inactive
15,O=S(=O)(NCc1ccccc1Cl)c1cnc[nH]1,inactive
16,CNC(=S)N(Cc1ccc(OC)cc1)C1CC(=O)N(c2ccc(Cl)cc2)C1=O (stereo not given),inactive
17,CCN1CCN(Cc2ccc(NC(=O)Nc3ccccc3)cc2)CC1,inactive
18,COc1ccc2cc(C(=O)Nc3ccc(O)cc3)sc(=O)c2c1OC,inactive
19,CCCC(=O)NNC(=O)Nc1ccccc1,inactive
20,O=C(NCC1CCCO1)c1c(O)c2c([nH]c1=O)CCCC2 (stereo not given),inactive
21,CC[n+]1c(/C=C2\C=C(C)CC(C)(C)C2)sc2ccccc21,inactive
22,CCC(C)NC(=O)CSc1ccc(S(=O)(=O)N2CCN(Cc3ccccc3)CC2)cn1 (stereo not given),inactive
23,Cc1csc(NC(=O)CCSCCc2ccccn2)n1,inactive
24,CCOc1ccc(NC(=S)/C(=C(\[O-])c2ccc(C)c([N+](=O)[O-])c2)[n+]2ccccc2)cc1,inactive
25,C=C(C)COc1ccc2c(C)c(C)c(=O)oc2c1OCC(=C)C,inactive
26,COc1ccc(NC(=O)CN(C)S(=O)(=O)c2ccc3c(c2)CCC(=O)N3)c(OC)c1,inactive
27,CCC(Sc1nc2c(c(=O)n1CC)SC(C)C2)C(=O)OC (stereo not given),inactive
28,Cn1c(SCC(=O)N2CCCC2)nc2ccccc2c1=O,inactive
29,Cc1noc(NS(=O)(=O)c2ccc(NC(=O)CSc3nnc(-c4ccccc4)n3C3CCCCC3)cc2)c1C,inactive
30,CC(=O)NCCn1c(SCC(=O)Nc2ccc(C)cc2)nc2ccccc2c1=O,inactive
